High-throughput results as filed in PubChem BioAssay.
Shown are actives, neighbours in structure and some others; about 19% of the full set was active somewhere.
HT1080-NT tox = kills 2HG-producing HT-1080-NT fibrosarcoma cells; HT-1080-NT fibrosarcoma viability, CellTiter-Glo ATP luminescence, 48 h; Potency, µM (highest dose often 46.1 µM), actives largely listed as cytotoxic; 1.6% of 360,000 active;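 note: NT is the 2HG producing partner of a matched IDH1 knockdown line; nearly all actives have a fitted effect of over 55% in size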
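Toxicity toward the 2HG-producing NT line was scored as %Activity, normalised to DMSO and no-cell wells, from CellTiter-Glo luminescence after 48 hours' treatment.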
DT40 TDP1 no CPT = qHTS for Inhibitors of human tyrosyl-DNA phosphodiesterase 1 (TDP1): qHTS in cells in absence of CPT; Potency, µM (titrated, usually from 46.2 µM), usual class: inhibitors; 15% of 420,000 active; DT40 Tdp1-/- hTDP1 cells, no CPT, ATP luminescence, 48 h; AID 686978, 2013; note: nearly all actives have a fitted effect of over 55% in size
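Chicken DT40 Tdp1-/- cells complemented with human TDP1, screened without camptothecin (DMSO vehicle only), 400 cells/well. Compounds pin-transferred, cells incubated at 37 °C for at least 48 hr. Growth read as ATP-dependent luminescence (CellTiter-Glo, 30 min at RT).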
TDP1 cell CPT = growth inhibition of DT40 Tdp1-/-;hTDP1 cells with camptothecin (screen for TDP1 inhibitors) | AID 686979 | chicken DT40 Tdp1-/-;hTDP1 cells + 20 nM CPT, ATP luminescence, 48 h | 12% of 420,000 active | Potency, µM (highest dose often 46.2 µM), actives largely listed as inhibitors; note: nearly all actives have a fitted effect of over 55% in size
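Cell growth measured by CellTiter-Glo luminescence after a minimum 48 h, 37 C compound exposure with 20 nM CPT in Tdp1-knockout DT40 cells stably expressing hTDP1, seeded 400/well; qHTS titration format.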
HT1080 IDH1KD tx = kills HT-1080 cells with IDH1 knockdown; HT-1080 IDH1 knockdown viability, ATP luminescence, 48 h; Potency, µM (series often up to 46.1 µM), actives largely listed as cytotoxic; 2% of 360,000 active; AID 686971
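In this qHTS, HT-1080 cells depleted of IDH1 are exposed for 48 h at 37 °C to compound titrations. Toxicity is scored from CellTiter-Glo luminescence, with DMSO as full viability and medium alone as none.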
IL1B secr inh = inflammasome signaling inhibition, IL-1 beta readout. activity change, % at 57.5 µM. AID 743279. 4.7% of 360,000 active. THP-1 LPS/ATP IL-1B secretion, AlphaLISA, 16 h; hits give low values; in the data active = activity change below about -50%; inconclusive = mostly about -30% to -49%
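Secreted IL-1B measured by AlphaLISA bead assay after 16 h compound exposure of THP-1 cells; compounds (final up to 57.5 uM) added 1 h before LPS (250 ng/mL) and ATP (1.25 mM) stimulation; lower signal means less secretion.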
Of the large screens only hits and unclear results are named; the others gave an inactive call. Unless noted, calls come from the whole dose curve; as a rule, active = well fitted curve in the direction sought with a large enough effect; inconclusive = small, poorly fitted or top-dose-only effect, or another doubt; inactive = no such curve, though single readings can be large; an effect the other way counts as inactive or inconclusive.

COc1ccccc1C(=O)Nc1ccc2nc3n(c(=O)c2c1)CCCC3	TDP1 cell CPT inconclusive
COc1ccc(N(CCCN2C(=O)c3cccc4cccc(c34)C2=O)C(=O)c2cccs2)cc1	DT40 TDP1 no CPT inconclusive, TDP1 cell CPT inconclusive
CCc1ccc(NC(=O)C(CC)Sc2nc3cc4c(cc3c(=O)n2Cc2ccco2)OCO4)cc1 (configuration not stated)	DT40 TDP1 no CPT inconclusive, TDP1 cell CPT 18.4µM
Nc1nc2ccccc2n1CCOc1ccc(F)cc1	HT1080-NT tox inconclusive, DT40 TDP1 no CPT 23µM, TDP1 cell CPT inconclusive, HT1080 IDH1KD tx inconclusive, IL1B secr inh -51
CCc1ccccc1N1CC(c2nc3ccccc3n2CCCOc2ccc(Cl)cc2)CC1=O (configuration not stated)	none (no result: HT1080-NT tox, HT1080 IDH1KD tx, IL1B secr inh)
COc1ccc(/C=C2\CCc3ccccc3C2=O)cc1O	HT1080-NT tox 2.3µM, DT40 TDP1 no CPT 0.82µM, TDP1 cell CPT 0.52µM, HT1080 IDH1KD tx 4.1µM
CC1=CS(=O)(=O)CC1Sc1nc2ccccc2[nH]1 (configuration not stated)	none
CCCn1c(=N)n(CC(=O)c2ccc([N+](=O)[O-])cc2)c2ccccc21	DT40 TDP1 no CPT 23.1µM, TDP1 cell CPT inconclusive, IL1B secr inh -52.9
CCc1ccccc1NC(=O)Nc1ccc2snnc2c1	DT40 TDP1 no CPT 21µM, TDP1 cell CPT 18µM (no result: HT1080-NT tox, HT1080 IDH1KD tx, IL1B secr inh)
COc1ccc(OC)c(S(=O)(=O)N2CCCC(C(=O)NCc3cccnc3)C2)c1 (configuration not stated)	none
Cc1cc(C)cc(Oc2nc(-c3ccccc3)cc(C)c2S(C)(=O)=O)c1	HT1080-NT tox inconclusive, DT40 TDP1 no CPT inconclusive, TDP1 cell CPT inconclusive, HT1080 IDH1KD tx inconclusive
CN(C)c1ccc(-c2ccnc3c2CC(C)(C(=O)Nc2cccc(Oc4ccccc4)c2)O3)cc1 (configuration not stated)	none
Cc1ccc2nc(SCC(=O)NCC3Cc4cc(-c5ncccc5C)ccc4O3)[nH]c2c1 (configuration not stated)	DT40 TDP1 no CPT inconclusive (no result: HT1080-NT tox, HT1080 IDH1KD tx, IL1B secr inh)
Cc1cccc(CNC(=O)Cn2nc(C)c3nn(-c4ccc(Cl)cc4)c(C)c3c2=O)c1	DT40 TDP1 no CPT 18µM, TDP1 cell CPT 21µM (no result: HT1080-NT tox, HT1080 IDH1KD tx, IL1B secr inh)
O=C1CN(S(=O)(=O)c2cccc(Cl)c2Cl)c2ccccc2N1	none
Cc1ccccc1NS(=O)(=O)c1ccc(C(=O)NCC(c2ccco2)N2CCCCC2)cc1 (configuration not stated)	DT40 TDP1 no CPT 23.1µM, TDP1 cell CPT inconclusive
CCOc1ccccc1NC(=O)C(Sc1nnnn1C)c1ccccc1 (configuration not stated)	none
C[C@@]12CCC=C[C@H]1[C@H](c1ccc(C(F)(F)F)cc1)N(Cc1ccccc1)C2=O	DT40 TDP1 no CPT 16.4µM, TDP1 cell CPT inconclusive
CCC1(CC)NC(=O)N(CC(=O)OC(C)C(=O)Nc2ccc(S(N)(=O)=O)cc2)C1=O (configuration not stated)	none
CCOC(=O)[C@]12CCCC=C1N(Cc1ccc(Cl)cc1Cl)C(=O)[C@H](CC(=O)NCc1cccs1)C2	HT1080-NT tox inconclusive, DT40 TDP1 no CPT inconclusive, TDP1 cell CPT inconclusive, HT1080 IDH1KD tx inconclusive
Cc1coc2c1c(C)cc1oc(=O)c(CC(=O)NCCCN3CCCC3=O)c(C)c12	DT40 TDP1 no CPT inconclusive, TDP1 cell CPT inconclusive
CC(C)CCn1cnc2c(oc3nc4c(cc32)CCCC4)c1=O	DT40 TDP1 no CPT 20.6µM, TDP1 cell CPT inconclusive, IL1B secr inh inconclusive
CCN(C)C1CN(Cc2cn(Cc3cccc(Cl)c3)nn2)S(=O)(=O)C1 (configuration not stated)	none
O=C(Nc1c(C(=O)N2CCN(c3ccccn3)CC2)oc2ccccc12)c1ccc([N+](=O)[O-])cc1	DT40 TDP1 no CPT inconclusive, TDP1 cell CPT 23µM
CCC1NC(=O)c2cc3ccccc3cc2-n2c1nc1ccc(OC)cc1c2=O (configuration not stated)	DT40 TDP1 no CPT inconclusive, TDP1 cell CPT inconclusive
CCC(C(=O)NC1CCCC1)n1c(-c2ccncc2)nc2ccccc21 (configuration not stated)	none
CC1(C(=O)Nc2ccc3c(c2)OCCO3)CN(S(C)(=O)=O)CC(=O)N1Cc1cccs1 (configuration not stated)	HT1080-NT tox inconclusive
CC1=NOC(=O)/C1=C/c1ccc(O)c(Cl)c1	DT40 TDP1 no CPT 9.2µM, TDP1 cell CPT inconclusive
CC(C)NC(=O)c1noc2cc([N+](=O)[O-])ccc12	none
COc1cc(/C=N\NC(=O)C2CC3C=CC2C3)ccc1O (configuration not stated)	none
COc1ccc(-c2coc3c(C(=O)Nc4cccc(NS(C)(=O)=O)c4)cccc23)c(C)c1	HT1080-NT tox inconclusive, DT40 TDP1 no CPT 20.6µM, TDP1 cell CPT inconclusive, HT1080 IDH1KD tx inconclusive
Cc1ccccc1NC(=O)C(Cc1ccccc1)N1Cc2ccccc2C1=O (configuration not stated)	none (no result: HT1080-NT tox, HT1080 IDH1KD tx, IL1B secr inh)
COc1ccc(S(=O)(=O)N2CCCN(CC(=O)Nc3ccc(OC)cc3OC)CC2)cc1	DT40 TDP1 no CPT 12µM, TDP1 cell CPT inconclusive (no result: HT1080-NT tox, HT1080 IDH1KD tx, IL1B secr inh)
CCn1c(C(=O)N2CCC(C(=O)NCCc3ccccc3)CC2)cc2sccc21	DT40 TDP1 no CPT 25.9µM, TDP1 cell CPT inconclusive (no result: HT1080-NT tox, HT1080 IDH1KD tx, IL1B secr inh)
N#Cc1ccc(Cl)cc1NC(=O)CNCc1cccs1	none
C=CCn1c(-c2ccc(S(=O)(=O)N3CCOCC3)cc2)csc1=Nc1ccccc1	DT40 TDP1 no CPT 6.51µM, TDP1 cell CPT 6.51µM, IL1B secr inh inconclusive
CCOC(=O)c1c(C)[nH]c(C(=O)NNC(=O)c2ccccc2)c1C	none
COc1ccc(C(=O)NCCCN2CCOCC2)cc1OC	none
Cc1ccc(Nc2cc(C)nc3ccccc23)c(C)c1	HT1080-NT tox inconclusive, DT40 TDP1 no CPT 12µM, TDP1 cell CPT 12µM, HT1080 IDH1KD tx inconclusive, IL1B secr inh -95
C=CCCCCCCCCC(=O)NNC1CC(=O)N(c2ccccc2)C1=O (configuration not stated)	none
CC1CCc2nc(NC(=O)CSc3nc4ccccc4o3)sc2C1 (configuration not stated)	HT1080-NT tox inconclusive, DT40 TDP1 no CPT 18µM, TDP1 cell CPT inconclusive, HT1080 IDH1KD tx inconclusive
CCc1nc2ccc(C(=O)NCc3cccs3)cn2c1N(C)Cc1nccs1	DT40 TDP1 no CPT 20.6µM, TDP1 cell CPT inconclusive, IL1B secr inh -53.8
O=c1[nH]c2ccccc2cc1CN(Cc1cccnc1)S(=O)(=O)c1ccc([N+](=O)[O-])cc1	DT40 TDP1 no CPT inconclusive
Cc1ccc(CCNC(=O)c2ccc(CNS(=O)(=O)c3ccc(F)cc3)cc2)cc1	DT40 TDP1 no CPT 6.5µM, TDP1 cell CPT 13µM (no result: HT1080-NT tox, HT1080 IDH1KD tx, IL1B secr inh)
CC(C)CCn1c(Sc2nc3ccccc3o2)nc2c1c(=O)[nH]c(=O)n2C	DT40 TDP1 no CPT 16.4µM, TDP1 cell CPT 18.4µM, IL1B secr inh -105.0
CC(C)C1Cc2[nH]c(=S)[nH]c(=O)c2C(c2ccc(F)cc2)O1 (configuration not stated)	none
Cc1ccccc1N(C(=O)Cn1nnc(-c2ccc(F)cc2)n1)C(C(=O)NC(C)(C)C)c1ccncc1 (configuration not stated)	IL1B secr inh -57
